Source: ChEMBL document CHEMBL3988442, “University of Dundee, Small-Polar-MMV Screening Library” (2021)

Each compound was assayed against T1, Aspartate--tRNA(Asp/Asn) ligase (Mycobacterium tuberculosis (strain ATCC 25618 / H37Rv)) (UniProt P9WFW3) (assay: Assay for Asp RNA synthetase-1 from Mycobacterium tuberculosis). Conditions: 30 µM.
T1 sequence (whole entry): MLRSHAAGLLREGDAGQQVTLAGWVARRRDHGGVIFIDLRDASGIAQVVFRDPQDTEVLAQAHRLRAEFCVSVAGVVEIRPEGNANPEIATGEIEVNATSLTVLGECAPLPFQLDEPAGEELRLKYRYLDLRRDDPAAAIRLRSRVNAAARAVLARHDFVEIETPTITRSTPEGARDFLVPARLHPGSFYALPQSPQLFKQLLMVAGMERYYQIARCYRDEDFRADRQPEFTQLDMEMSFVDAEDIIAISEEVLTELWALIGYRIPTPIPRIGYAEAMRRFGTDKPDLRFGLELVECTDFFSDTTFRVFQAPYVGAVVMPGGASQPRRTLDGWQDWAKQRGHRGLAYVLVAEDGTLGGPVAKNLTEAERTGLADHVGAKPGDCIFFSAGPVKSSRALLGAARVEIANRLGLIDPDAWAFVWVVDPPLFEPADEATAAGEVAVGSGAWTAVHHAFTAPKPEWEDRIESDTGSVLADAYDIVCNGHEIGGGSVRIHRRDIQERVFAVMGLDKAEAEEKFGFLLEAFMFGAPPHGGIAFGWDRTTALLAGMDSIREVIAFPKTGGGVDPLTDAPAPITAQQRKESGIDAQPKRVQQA
Assay type: functional
Design: scale not given: direction of the effect not stated beside the values

Row | SMILES | Percent Effect [%]
1 | CCC1CN(C(=O)c2ccccc2N2CCCC2)CCN1C(C)C (stereo not given) | -4.91
2 | O=C(NCc1cnc2n1CCN(c1ncc(F)cn1)CC2)C1CCC1 | -2.16
3 | CC(=O)N(C)c1nc(CN2CCCCC2Cn2cncn2)cs1 (stereo not given) | -3.1
4 | COc1cccc(CNC(CN2CCN(C)CC2)c2ccccc2)c1 (stereo not given) | 3.94
5 | CC(C)c1nnc2n1CCN(CCCS(=O)(=O)c1ccccc1)C2 | -5.16
6 | O=C(c1ccc(Br)o1)N1CCCCC1Cn1cccn1 (stereo not given) | 4.78
7 | C=Cn1ncc(CN2C[C@@H]3CCCN3C[C@H]2CCSC)c1C | 1.89
8 | CN1C(=O)C[C@@H]2[C@@H]1CCN2S(=O)(=O)Cc1ccccc1 | -2.58
9 | CC(Cn1cccn1)NC(=O)N1CCN(Cc2cccnc2)CC1 (stereo not given) | 0.625
10 | CCC1=N[C@@]2(CC[C@@H]3CN(Cc4ccc(Cl)cc4)C[C@@H]32)C(=O)N1C | 3.65
11 | O=C(c1cn(-c2cc(N3CCSCC3)ncn2)cn1)N1CCSCC1 | -8.02
12 | O=C1NC2(CCN(Cc3cccnc3)CC2)CC1c1ccncc1 (stereo not given) | 7.31
13 | O=c1[nH]c2c(c(=O)n1C1CCCCC1)CCC2Nc1ccccc1 (stereo not given) | 3.05
14 | CN1CCCC1CNC(=O)CCCOc1ccc(F)cc1 (stereo not given) | -1.43
15 | CN1CC(c2ccccc2)CC12CCN(C(=O)c1ccc(F)cc1)CC2 (stereo not given) | -1.84
16 | Clc1ccccc1C1(c2ccnc(-c3ccncc3)n2)CCNCC1 | 0.832
17 | CN(C)C(=O)C1CCCN1CCCNC(=O)c1ccccc1F (stereo not given) | 7.07
18 | CCc1nc(CN(C)CC(c2cccs2)N2CCOCC2)no1 (stereo not given) | -4.22
19 | O=C(CCNc1ncccn1)NCCc1ccn(-c2ccccc2)n1 | -3.01
20 | O=C(NCc1ccc(-n2cncn2)nc1)c1ccc2c(c1)CCO2 | -1.77

Row | SMILES | Percent Effect [%]
21 | COc1ccccc1C(=O)NC(C)CC(=O)O (stereo not given) | -5.28
22 | CCn1nc(C)c2nc(C(C)C)nc(NCCCO)c21 | 3.48
23 | CC1(C)OCC(CNC(=O)c2cnn(-c3cc(Cl)ccc3Cl)c2N)O1 (stereo not given) | -2.66
24 | O=S(=O)(c1ccccc1)N1CCCCC1c1cc[nH]n1 (stereo not given) | 4.1
25 | CC1N(CC2CC2)C(=O)COC12CCN(Cc1nccs1)CC2 (stereo not given) | -0.821
26 | CC(C)(C)C(=O)NCCC(=O)NC(C)(C)c1ccc2c(c1)OCCO2 | 1.41
27 | CS(=O)(=O)NC1CCc2c(ccc(=O)n2CC2CC2)C1 (stereo not given) | 2.4
28 | c1cnn(CC2CN(c3ncnc4sccc34)CCO2)c1 (stereo not given) | 2.38
29 | CNC(=O)c1cccc(C2CNCCN2C)c1 (stereo not given) | -2.1
30 | CCC(=O)N1CCCC1c1nccnc1Nc1ncccn1 (stereo not given) | 1.12
31 | CC1COCCN1Cc1nc(-c2cccs2)no1 (stereo not given) | 14.7
32 | COc1cccc(CNC(=O)C(c2cccc(F)c2)N2CCOCC2)c1 (stereo not given) | 1.86
33 | CCCN1CCCn2nc(CNS(=O)(=O)c3cccc(C#N)c3)cc2C1 | -1.36
34 | Cc1ncc(-c2ccnc(N3CCN(C)CC3)n2)c(-c2cccnc2)n1 | 4.45
35 | Cc1cnn(CC2CCCN2Cc2nc3ccccc3n2C)c1 (stereo not given) | 3.43
36 | COCCNC(=O)Nc1ccc(F)c(C(N)=O)c1 | 3.91
37 | Cc1cc(C)n(CC(=O)N2CCC(NS(=O)(=O)c3ccccc3)CC2)n1 | 0.878
38 | Cc1cnn(CCNCc2nc(Cc3ccccc3)no2)c1 | -1.23
39 | OC1(Cn2ccc3ccncc32)CCN(Cc2ccccn2)CC1 | -0.402
40 | O=C(CO[C@@H]1CC[C@H]2[C@H]1OCCN2CC1CCOCC1)N1CCCC1 | 0.943

The compounds below were run against Shiga toxin 2 (Escherichia coli O157:H7) (UniProt P09385+P09386) (assay: E. coli 0.157:H7 Shiga Toxin SOP - stx2 screening assay). Conditions: 30 µM.
Assay type: functional
Design: scale not given: direction of the effect not stated beside the values

Row | SMILES | Percent Effect [%]
41 | CCC1CN(C(=O)c2ccccc2N2CCCC2)CCN1C(C)C (stereo not given) | 12.2
42 | O=C(NCc1cnc2n1CCN(c1ncc(F)cn1)CC2)C1CCC1 | 3.59
43 | CC(=O)N(C)c1nc(CN2CCCCC2Cn2cncn2)cs1 (stereo not given) | 9.21
44 | COc1cccc(CNC(CN2CCN(C)CC2)c2ccccc2)c1 (stereo not given) | -26
45 | CC(C)c1nnc2n1CCN(CCCS(=O)(=O)c1ccccc1)C2 | -15.3
46 | O=C(c1ccc(Br)o1)N1CCCCC1Cn1cccn1 (stereo not given) | -8.55
47 | C=Cn1ncc(CN2C[C@@H]3CCCN3C[C@H]2CCSC)c1C | -18.3
48 | CN1C(=O)C[C@@H]2[C@@H]1CCN2S(=O)(=O)Cc1ccccc1 | -4.62
49 | CC(Cn1cccn1)NC(=O)N1CCN(Cc2cccnc2)CC1 (stereo not given) | -18.1
50 | CCC1=N[C@@]2(CC[C@@H]3CN(Cc4ccc(Cl)cc4)C[C@@H]32)C(=O)N1C | 3.45
51 | O=C(c1cn(-c2cc(N3CCSCC3)ncn2)cn1)N1CCSCC1 | 1.44
52 | O=C1NC2(CCN(Cc3cccnc3)CC2)CC1c1ccncc1 (stereo not given) | -19.6
53 | O=c1[nH]c2c(c(=O)n1C1CCCCC1)CCC2Nc1ccccc1 (stereo not given) | 1.28
54 | CN1CCCC1CNC(=O)CCCOc1ccc(F)cc1 (stereo not given) | 1.57
55 | CN1CC(c2ccccc2)CC12CCN(C(=O)c1ccc(F)cc1)CC2 (stereo not given) | 11.8
56 | Clc1ccccc1C1(c2ccnc(-c3ccncc3)n2)CCNCC1 | -43.2
57 | CN(C)C(=O)C1CCCN1CCCNC(=O)c1ccccc1F (stereo not given) | -18.5
58 | CCc1nc(CN(C)CC(c2cccs2)N2CCOCC2)no1 (stereo not given) | -5.08
59 | O=C(CCNc1ncccn1)NCCc1ccn(-c2ccccc2)n1 | -46.2
60 | O=C(NCc1ccc(-n2cncn2)nc1)c1ccc2c(c1)CCO2 | 12.9

Row | SMILES | Percent Effect [%]
61 | COc1ccccc1C(=O)NC(C)CC(=O)O (stereo not given) | -19.9
62 | CCn1nc(C)c2nc(C(C)C)nc(NCCCO)c21 | -3.03
63 | CC1(C)OCC(CNC(=O)c2cnn(-c3cc(Cl)ccc3Cl)c2N)O1 (stereo not given) | 17.5
64 | O=S(=O)(c1ccccc1)N1CCCCC1c1cc[nH]n1 (stereo not given) | 62
65 | CC1N(CC2CC2)C(=O)COC12CCN(Cc1nccs1)CC2 (stereo not given) | -13.9
66 | CC(C)(C)C(=O)NCCC(=O)NC(C)(C)c1ccc2c(c1)OCCO2 | -2.07
67 | CS(=O)(=O)NC1CCc2c(ccc(=O)n2CC2CC2)C1 (stereo not given) | -5.71
68 | c1cnn(CC2CN(c3ncnc4sccc34)CCO2)c1 (stereo not given) | -6.78
69 | CNC(=O)c1cccc(C2CNCCN2C)c1 (stereo not given) | -13.8
70 | CCC(=O)N1CCCC1c1nccnc1Nc1ncccn1 (stereo not given) | 2.75
71 | CC1COCCN1Cc1nc(-c2cccs2)no1 (stereo not given) | 20.8
72 | COc1cccc(CNC(=O)C(c2cccc(F)c2)N2CCOCC2)c1 (stereo not given) | -6.55
73 | CCCN1CCCn2nc(CNS(=O)(=O)c3cccc(C#N)c3)cc2C1 | 28.5
74 | Cc1ncc(-c2ccnc(N3CCN(C)CC3)n2)c(-c2cccnc2)n1 | -20.4
75 | Cc1cnn(CC2CCCN2Cc2nc3ccccc3n2C)c1 (stereo not given) | -9.07
76 | COCCNC(=O)Nc1ccc(F)c(C(N)=O)c1 | -19.7
77 | Cc1cc(C)n(CC(=O)N2CCC(NS(=O)(=O)c3ccccc3)CC2)n1 | 31.2
78 | Cc1cnn(CCNCc2nc(Cc3ccccc3)no2)c1 | 25
79 | OC1(Cn2ccc3ccncc32)CCN(Cc2ccccn2)CC1 | -26.5
80 | O=C(CO[C@@H]1CC[C@H]2[C@H]1OCCN2CC1CCOCC1)N1CCCC1 | -4.47
